Screening data (PubChem)
IL1B NFkB pot: enhancers of NFkB p65 translocation in HUVEC – imaging, IL-1B stimulus, high-content imaging, primary screen. HUVEC IL-1B NFkB p65 nuclear translocation imaging. activation, % at 2 µM. actives 0.3% (n = 94,000);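 active = activation above 40%, about the mean plus 3 SD, also judged a hit on visual image review; inconclusive = activation above 40% but not a hit on visual review; inactive = activation not above 40% and no visual hit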;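 note: percent activation is computed from the nuclear over cytoplasmic p65 intensity ratio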
Measles CPE: compounds protecting cells from measles virus cytopathic effect, primary screen, measles RdRp inhibitor project, single point, MLSMR library, absorbance. protection (pct of control), % at 4 µM. Measles virus-infected cells, CPE protection. AID 841, 2007. actives 1.5% (n = 140,000); in the data active = protection mostly above about 24%, no sharp cut-off; inactive = mostly below about 26%
HUVEC tox IL1B: cytotoxicity in IL-1B stimulated HUVEC, primary screen, cytotoxicity control for IL-1B NFkB translocation project, imaging, Hoechst nuclear count, IL-1B stimulus; HUVEC cell count loss; cell count reduction, % at 2 µM; actives 0.41% (n = 94,000);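 active = cell count reduction more than 3 SD above the screen-wide mean, cut at about 70% in these data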
IL1B NFkB inh: inhibitors of IL-1B driven NFkB p65 nuclear import, primary screen, imaging, HUVEC, IL-1B stimulus, high-content imaging; inhibition, % at 2 µM; HUVEC IL-1B NFkB p65 nuclear translocation imaging; actives 0.43% (n = 94,000); AID 796, 2007;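 active = inhibition above about 30% together with a positive call from visual inspection of the well image, limit read from the data; inconclusive = inhibition above a set limit but visual check negative; inactive = inhibition not above a set limit, visual check negative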;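 note: nuclear over cytoplasmic p65 intensity ratio measured by imaging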
Of the large screens only hits and unclear results are named; the others gave an inactive call. This is a sample that favours compounds with a hit; in the whole collection about 2.1% have one here.

CCn1c(SC)nc2c(c1=O)SC(C)C2 (stereo not given)	Measles CPE 45.7 (no result: IL1B NFkB pot, HUVEC tox IL1B, IL1B NFkB inh)
COc1cccc(OC)c1C(=O)N1CCN(S(=O)(=O)c2ccc(C)cc2)CC1	Measles CPE 42.4, IL1B NFkB inh 32.3
O=C(C1CC(c2ccc(F)cc2)=NO1)N1CCCc2ccccc21 (stereo not given)	none
CCn1c(SCC(=O)Nc2cc(C)on2)nc2sc3c(c2c1=O)CCCC3	HUVEC tox IL1B 83, IL1B NFkB inh 96
CC(C)(C)SCCNC(=O)Nc1ccccc1	Measles CPE 35 (no result: IL1B NFkB pot, HUVEC tox IL1B, IL1B NFkB inh)
COc1ccc(O)c(-c2[nH]ncc2C(=O)c2ccccc2C)c1	none
O=C(O)CCn1c(SCc2cccc3ccccc23)nc2ccccc21	Measles CPE 29
Cc1sc2ncn(CC(=O)OC(C)C(=O)NC(C)(C)C)c(=O)c2c1C (stereo not given)	none
COc1ccc(Cl)cc1NC(=O)C(C)NC(c1ccccc1)c1ccccc1 (stereo not given)	none (no result: IL1B NFkB pot, HUVEC tox IL1B, IL1B NFkB inh)
CCCCN(C)CCCNC(=O)CCn1nc(-c2ccccc2)ccc1=O	none
O=C(Nc1ccc(Cl)cc1)c1cccnc1N1CCCCC1	none
COc1cc(C(Nc2ccccn2)c2ccc3ccc(C)nc3c2O)cc(OC)c1O (stereo not given)	Measles CPE 41
COc1cc2c(cc1OC)CN(Cc1ccc(C)s1)CC2	none
COc1cc(C(=O)Nc2cccc3cccnc23)cc(OC)c1OC	IL1B NFkB inh 39
Cn1nc(-c2ccc(C(=O)N3CCN(c4ccccc4)CC3)cc2)c2ccccc2c1=O	HUVEC tox IL1B 90, IL1B NFkB inh 99 (no result: Measles CPE)
Cc1c(CN(C)CCc2ccccc2)c(=O)n(-c2ccccc2)n1C	none
O=C(c1ccco1)c1nnn(Cc2ccccc2)c1-c1ccccc1	none
Cc1ccc(S(=O)(=O)Cn2nnnc2C(C)N2CCN(C(=O)c3ccco3)CC2)cc1 (stereo not given)	Measles CPE 55.8
Cc1ccc(C(=O)N/C(=C\c2cccs2)C(=O)NC2CCCCC2)cc1	none
O=C(/C=C/c1cccc(Cl)c1)c1nc2ccccc2[nH]1	Measles CPE 58
O=C(NCCc1ccccc1)c1cccnc1N1CCCCCC1	Measles CPE 36.1
COC(=O)c1oc2ccc(Br)cc2c1-n1cccc1	IL1B NFkB inh 40
Cc1cccc(C)c1OCC(=O)Nc1oc(-c2ccccc2)c(-c2ccccc2)c1C#N	IL1B NFkB inh 49.2 (no result: Measles CPE)
CC(C)(C)NC(=O)COc1ccc(-c2ccccc2)cc1	none
CN(CC(=O)O/N=C(\N)c1ccc([N+](=O)[O-])cc1)S(=O)(=O)c1ccccc1	IL1B NFkB pot 50
O=c1c2c3c(sc2nc2n1CCCC2)CCC3	Measles CPE 35.9
COC(=O)c1ccc(CSc2nnc(-c3c[nH]c4ccccc34)n2-c2ccccc2)cc1	Measles CPE 54 (no result: IL1B NFkB pot, HUVEC tox IL1B, IL1B NFkB inh)
Fc1cc2ncn(Cc3ccccc3)c2cc1F	none
O=C(CC1CCS(=O)(=O)C1)Nc1ccc[nH]c1=O (stereo not given)	none
C/C(=N\NC(=O)Cn1nc(C)c(Br)c1C)c1cccs1	none (no result: IL1B NFkB pot, HUVEC tox IL1B, IL1B NFkB inh)
CCCN(CC1CC1)S(=O)(=O)c1ccc(S(N)(=O)=O)cc1	none
O=C(Cc1ccccc1)NCc1nc2ccccc2[nH]1	none (no result: Measles CPE)
O=C(Cn1cc2c(n1)CCCC2)NCCCN1CCN(c2ccccc2F)CC1	none
CCC(=O)NCCCOc1ccccc1	none
O=C(NC1CCCCC1)c1ccc(CNc2ccccc2)o1	Measles CPE 35.7, HUVEC tox IL1B 85.6, IL1B NFkB inh 33.9
CC(C)(C)C(=O)NC1CCN(S(=O)(=O)c2cccc(C(F)(F)F)c2)CC1	none (no result: IL1B NFkB pot, HUVEC tox IL1B, IL1B NFkB inh)
Cc1csc(-c2cnn(-c3ccccc3)c2NC(=O)c2cccc(C(F)(F)F)c2)n1	Measles CPE 21.6
Cc1ccc(NC(=O)NNc2cccc(Cl)n2)cc1	none
Cn1nc(-c2ccc(C(=O)NCC3CCCO3)cc2)c2ccccc2c1=O (stereo not given)	HUVEC tox IL1B 90 (no result: Measles CPE)
Cc1ccc(S(=O)(=O)N2CCOCC2)cc1NC(=O)COC(=O)C1COc2ccccc2O1 (stereo not given)	none (no result: IL1B NFkB pot, HUVEC tox IL1B, IL1B NFkB inh)
O=C(O)CSc1nnc(CNc2cccc(C(F)(F)F)c2)n1Cc1ccco1	none
CSc1nsc(SCC(=O)Nc2ccc(Br)cn2)n1	none
CCC/C(O)=C1\C(=O)CC(c2ccccc2)CC1=NCCc1c(C)[nH]c2ccc(C)cc12 (stereo not given)	none (no result: IL1B NFkB pot, HUVEC tox IL1B, IL1B NFkB inh)
